In the supplement of paper PMC6411743:
± gives the standard deviation of the averaged measurements. Of roughly 6,200 targets only a part is listed; those with the largest changes were picked by preference.

Compound: Nc1ncnc2c1ncn2[C@@H]1O[C@H](COP(=O)(O)OP(=O)(O)NP(=O)(O)O)[C@@H](O)[C@H]1O [adenylyl imidodiphosphate]
Assay: NP40-soluble protein abundance relative to vehicle (solubility fold change) (ratio); higher = more soluble protein in presence of AMP-PNP
In short: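 In three independent experiments, Jurkat crude lysate made by Dounce homogenisation was treated for 10 min at room temperature and then 3 min at 37 °C with eight concentrations ranging from 0.1 to 10 mM. It was then solubilised with 0.8% NP40 plus benzonase for 60 min at 4 °C and ultracentrifuged. The supernatant was TMT-labelled for LC-MS/MS, and each value is the fold change against the detergent-processed vehicle for the same replicate, using vsn-normalised intensities.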

Chain of UniProt Q13769 (Q13769 whole entry): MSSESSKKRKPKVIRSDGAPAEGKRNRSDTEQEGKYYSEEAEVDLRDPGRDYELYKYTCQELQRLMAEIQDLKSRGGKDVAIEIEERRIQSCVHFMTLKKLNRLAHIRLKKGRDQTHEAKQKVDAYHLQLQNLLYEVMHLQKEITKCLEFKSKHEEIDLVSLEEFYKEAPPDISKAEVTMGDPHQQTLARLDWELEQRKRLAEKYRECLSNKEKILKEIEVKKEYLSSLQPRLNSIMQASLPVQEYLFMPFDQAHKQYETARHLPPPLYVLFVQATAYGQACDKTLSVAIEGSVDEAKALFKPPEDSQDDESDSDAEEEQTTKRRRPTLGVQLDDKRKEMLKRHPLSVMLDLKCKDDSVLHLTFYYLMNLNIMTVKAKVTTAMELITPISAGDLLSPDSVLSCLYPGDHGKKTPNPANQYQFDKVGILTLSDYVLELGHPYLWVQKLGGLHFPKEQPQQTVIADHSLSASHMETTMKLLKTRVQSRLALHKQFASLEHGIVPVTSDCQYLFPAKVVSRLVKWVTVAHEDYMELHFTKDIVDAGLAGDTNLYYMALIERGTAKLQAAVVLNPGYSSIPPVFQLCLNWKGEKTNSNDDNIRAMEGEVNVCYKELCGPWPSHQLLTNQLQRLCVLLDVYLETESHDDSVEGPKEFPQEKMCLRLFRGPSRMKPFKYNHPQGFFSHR
Chain of UniProt Q86U86 (Q86U86 whole entry): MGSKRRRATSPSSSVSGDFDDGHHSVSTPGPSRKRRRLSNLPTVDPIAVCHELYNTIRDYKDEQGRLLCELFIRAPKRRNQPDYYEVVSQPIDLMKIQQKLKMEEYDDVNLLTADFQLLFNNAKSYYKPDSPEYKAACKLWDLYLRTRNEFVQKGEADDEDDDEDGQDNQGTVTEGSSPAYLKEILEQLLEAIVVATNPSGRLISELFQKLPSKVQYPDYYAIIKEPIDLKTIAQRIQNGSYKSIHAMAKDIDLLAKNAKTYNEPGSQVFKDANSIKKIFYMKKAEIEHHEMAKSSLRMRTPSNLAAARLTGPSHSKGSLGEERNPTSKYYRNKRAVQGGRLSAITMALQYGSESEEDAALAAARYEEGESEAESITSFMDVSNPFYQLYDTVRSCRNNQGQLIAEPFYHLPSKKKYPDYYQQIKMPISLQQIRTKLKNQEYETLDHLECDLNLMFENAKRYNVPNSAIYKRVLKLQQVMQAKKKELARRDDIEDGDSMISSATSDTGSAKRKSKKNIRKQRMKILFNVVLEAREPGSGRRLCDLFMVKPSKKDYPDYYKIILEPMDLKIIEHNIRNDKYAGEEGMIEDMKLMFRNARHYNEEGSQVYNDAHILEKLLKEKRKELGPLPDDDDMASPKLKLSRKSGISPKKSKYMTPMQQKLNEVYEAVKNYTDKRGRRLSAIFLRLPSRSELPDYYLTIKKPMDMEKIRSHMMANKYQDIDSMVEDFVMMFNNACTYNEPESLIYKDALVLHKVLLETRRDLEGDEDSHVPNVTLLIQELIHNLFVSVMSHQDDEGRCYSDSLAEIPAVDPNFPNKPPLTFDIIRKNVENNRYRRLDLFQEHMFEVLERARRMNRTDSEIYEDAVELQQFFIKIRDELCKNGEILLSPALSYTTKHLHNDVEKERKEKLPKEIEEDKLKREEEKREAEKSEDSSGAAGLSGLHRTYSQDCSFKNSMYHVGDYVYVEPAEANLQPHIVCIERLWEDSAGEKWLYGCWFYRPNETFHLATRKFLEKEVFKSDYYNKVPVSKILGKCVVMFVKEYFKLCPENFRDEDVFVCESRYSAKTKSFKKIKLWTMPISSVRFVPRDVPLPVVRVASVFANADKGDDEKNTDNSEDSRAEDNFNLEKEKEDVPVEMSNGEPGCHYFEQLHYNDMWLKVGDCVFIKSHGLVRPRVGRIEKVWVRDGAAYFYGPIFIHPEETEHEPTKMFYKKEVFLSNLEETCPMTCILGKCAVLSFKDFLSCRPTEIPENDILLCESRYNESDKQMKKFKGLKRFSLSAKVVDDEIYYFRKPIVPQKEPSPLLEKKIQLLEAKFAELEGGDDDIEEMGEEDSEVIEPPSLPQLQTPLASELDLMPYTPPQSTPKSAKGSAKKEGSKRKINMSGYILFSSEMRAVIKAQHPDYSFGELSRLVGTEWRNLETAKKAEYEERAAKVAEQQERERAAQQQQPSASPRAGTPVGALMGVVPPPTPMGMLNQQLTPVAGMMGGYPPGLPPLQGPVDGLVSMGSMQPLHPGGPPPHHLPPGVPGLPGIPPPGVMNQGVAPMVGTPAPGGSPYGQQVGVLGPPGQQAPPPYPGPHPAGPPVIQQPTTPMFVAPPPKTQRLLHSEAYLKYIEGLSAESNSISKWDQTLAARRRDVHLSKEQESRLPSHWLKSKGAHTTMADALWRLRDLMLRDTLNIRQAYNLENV
Chain of UniProt Q8N122 (Q8N122 whole entry): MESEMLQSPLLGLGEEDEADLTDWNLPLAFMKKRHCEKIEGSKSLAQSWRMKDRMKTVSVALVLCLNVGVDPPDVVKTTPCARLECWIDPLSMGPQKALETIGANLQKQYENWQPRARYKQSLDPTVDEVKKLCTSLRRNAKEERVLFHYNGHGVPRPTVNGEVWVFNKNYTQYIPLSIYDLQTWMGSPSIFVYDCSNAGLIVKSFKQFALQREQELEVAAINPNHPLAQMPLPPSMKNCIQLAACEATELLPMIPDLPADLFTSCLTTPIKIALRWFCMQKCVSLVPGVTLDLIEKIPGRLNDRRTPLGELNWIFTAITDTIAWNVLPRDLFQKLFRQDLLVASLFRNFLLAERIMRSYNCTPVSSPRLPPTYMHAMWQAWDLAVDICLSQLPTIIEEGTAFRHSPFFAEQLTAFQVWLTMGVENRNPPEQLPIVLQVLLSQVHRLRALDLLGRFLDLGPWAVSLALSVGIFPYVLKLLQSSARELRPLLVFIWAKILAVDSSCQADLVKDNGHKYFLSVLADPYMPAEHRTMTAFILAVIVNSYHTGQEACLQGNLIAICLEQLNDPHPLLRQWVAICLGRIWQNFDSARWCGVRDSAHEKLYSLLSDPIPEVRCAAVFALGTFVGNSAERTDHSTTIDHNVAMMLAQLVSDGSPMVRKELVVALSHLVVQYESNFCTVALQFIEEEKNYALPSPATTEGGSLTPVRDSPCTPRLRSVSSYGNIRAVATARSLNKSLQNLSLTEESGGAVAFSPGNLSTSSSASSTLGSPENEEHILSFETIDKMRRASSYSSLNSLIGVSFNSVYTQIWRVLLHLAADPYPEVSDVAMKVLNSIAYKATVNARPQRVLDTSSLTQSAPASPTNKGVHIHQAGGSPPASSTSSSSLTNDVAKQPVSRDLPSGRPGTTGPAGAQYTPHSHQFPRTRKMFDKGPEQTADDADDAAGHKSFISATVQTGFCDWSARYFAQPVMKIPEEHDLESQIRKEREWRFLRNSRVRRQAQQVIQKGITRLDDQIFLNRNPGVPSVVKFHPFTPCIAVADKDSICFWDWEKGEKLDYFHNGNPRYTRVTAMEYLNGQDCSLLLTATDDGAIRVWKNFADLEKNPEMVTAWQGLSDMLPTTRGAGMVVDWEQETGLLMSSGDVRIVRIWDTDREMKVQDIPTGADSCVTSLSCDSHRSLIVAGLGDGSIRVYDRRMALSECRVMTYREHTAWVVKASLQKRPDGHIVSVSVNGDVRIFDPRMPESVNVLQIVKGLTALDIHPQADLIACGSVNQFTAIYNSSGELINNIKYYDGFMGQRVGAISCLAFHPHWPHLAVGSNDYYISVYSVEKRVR
Chain of UniProt Q8WUH2 (Q8WUH2 whole entry): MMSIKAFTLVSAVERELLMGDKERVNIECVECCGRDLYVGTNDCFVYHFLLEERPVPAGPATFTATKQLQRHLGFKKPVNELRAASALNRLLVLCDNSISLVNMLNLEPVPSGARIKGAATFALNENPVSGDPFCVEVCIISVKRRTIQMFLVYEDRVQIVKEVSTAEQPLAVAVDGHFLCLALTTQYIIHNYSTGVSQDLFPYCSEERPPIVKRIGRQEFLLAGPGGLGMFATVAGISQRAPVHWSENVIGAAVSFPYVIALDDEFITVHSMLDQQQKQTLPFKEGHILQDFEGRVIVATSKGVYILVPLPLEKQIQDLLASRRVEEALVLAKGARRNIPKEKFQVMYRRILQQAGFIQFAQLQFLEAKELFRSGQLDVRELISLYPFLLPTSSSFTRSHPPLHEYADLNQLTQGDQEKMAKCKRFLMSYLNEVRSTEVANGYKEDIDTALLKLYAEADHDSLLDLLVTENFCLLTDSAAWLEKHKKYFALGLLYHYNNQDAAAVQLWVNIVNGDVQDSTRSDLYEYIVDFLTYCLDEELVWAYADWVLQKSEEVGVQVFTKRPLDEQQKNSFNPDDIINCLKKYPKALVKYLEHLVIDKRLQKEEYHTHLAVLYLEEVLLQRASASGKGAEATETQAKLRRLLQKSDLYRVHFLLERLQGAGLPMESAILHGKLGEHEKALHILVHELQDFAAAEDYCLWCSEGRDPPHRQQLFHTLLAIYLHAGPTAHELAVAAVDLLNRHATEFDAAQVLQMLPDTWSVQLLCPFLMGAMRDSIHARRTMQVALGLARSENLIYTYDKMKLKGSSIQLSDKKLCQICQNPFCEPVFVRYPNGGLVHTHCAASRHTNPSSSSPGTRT
Chain of UniProt Q5JTJ3 (Q5JTJ3 whole entry, one chain of several): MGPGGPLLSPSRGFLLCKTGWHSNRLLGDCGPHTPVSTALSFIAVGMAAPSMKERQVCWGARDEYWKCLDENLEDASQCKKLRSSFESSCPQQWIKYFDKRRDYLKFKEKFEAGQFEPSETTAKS
Chain of UniProt Q13442 (Q13442 whole entry): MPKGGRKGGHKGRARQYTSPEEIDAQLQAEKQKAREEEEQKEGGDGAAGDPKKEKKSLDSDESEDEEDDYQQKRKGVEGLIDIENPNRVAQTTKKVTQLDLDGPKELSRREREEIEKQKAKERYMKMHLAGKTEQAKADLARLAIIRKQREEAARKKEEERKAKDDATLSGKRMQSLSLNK

Target	NP40-soluble protein abundance (concentration: 1mM)	NP40-soluble protein abundance (concentration: 2mM)	NP40-soluble protein abundance (concentration: 4mM)	NP40-soluble protein abundance (concentration: 6mM)	NP40-soluble protein abundance (concentration: 8mM)	NP40-soluble protein abundance (concentration: 10mM)
PDAP1 (UniProt Q13442)	1.07 ± 0.072	1.17 ± 0.026	1.13 ± 0.048	1.26 ± 0.093	1.24 ± 0.085	1.35 ± 0.12
EXOSC6 (UniProt Q5RKV6)	1.04 ± 0.032	1.03 ± 0.041	1.08 ± 0.018	1.12 ± 0.036	1.14 ± 0.052	1.14 ± 0.074
UniProt Q969T7|Q969T7-2	0.981 ± 0.054	0.95 ± 0.043	0.999 ± 0.029	0.966 ± 0.025	0.96 ± 0.042	0.963 ± 0.046
UniProt Q5JTJ3|Q5JTJ3-2|Q5JTJ3-3|X6R5Z6	1.02 ± 0.015	1.04 ± 0.081	0.991 ± 0.038	0.97 ± 0.043	0.943 ± 0.016	0.966 ± 0.046
THOC5 (UniProt Q13769)	1.36 ± 0.17	1.42 ± 0.23	1.65 ± 0.35	1.84 ± 0.54	2.03 ± 0.65	2.16 ± 0.88
UniProt Q8N122|Q8N122-3	1.01 ± 0.031	0.955 ± 0.021	0.985 ± 0.011	0.972 ± 0.013	0.967 ± 0.018	0.994 ± 0.034
PSME4 (UniProt Q14997)	0.9678 ± 0.0088	0.905 ± 0.072	0.968 ± 0.045	0.884 ± 0.075	0.925 ± 0.11	0.884 ± 0.11
TGFBRAP1 (UniProt Q8WUH2)	0.96 ± 0.042	0.89 ± 0.093	0.93 ± 0.048	0.895 ± 0.064	0.916 ± 0.047	0.889 ± 0.052
UniProt Q460N5|Q460N5-1	1.02 ± 0.02	0.993 ± 0.046	1.04 ± 0.039	0.9762 ± 0.0066	1.01 ± 0.029	0.9765 ± 0.0028
PYCR2 (UniProt Q96C36)	0.98 ± 0.028	1.01 ± 0.051	0.997 ± 0.013	1.01 ± 0.011	0.9755 ± 0.0097	1 ± 0.032
UniProt Q7L4P6|Q7L4P6-2	1.21 ± 0.13	1.37 ± 0.095	1.2 ± 0.15	1.14 ± 0.16	1.03 ± 0.043	1.23 ± 0.19
UniProt Q8NHM5|Q8NHM5-2|Q8NHM5-3|Q8NHM5-4	1.02 ± 0.024	1.034 ± 0.0075	1.04 ± 0.054	1.04 ± 0.04	1.01 ± 0.021	1.04 ± 0.034
UniProt Q86U86|Q86U86-8	1.051 ± 0.009	1.1 ± 0.014	1.15 ± 0.017	1.226 ± 0.008	1.29 ± 0.035	1.37 ± 0.09
UniProt Q15365	1.031 ± 0.0057	1.04 ± 0.038	1.04 ± 0.033	1 ± 0.02	1.01 ± 0.014	1.01 ± 0.03
UniProt Q684P5-2|Q684P5-3|Q684P5	1 ± 0.035	1 ± 0.024	0.997 ± 0.051	0.977 ± 0.029	0.963 ± 0.048	0.968 ± 0.026
DARS2 (UniProt Q6PI48)	0.939 ± 0.049	0.861 ± 0.12	0.924 ± 0.016	0.918 ± 0.036	0.942 ± 0.021	0.89 ± 0.012
UniProt Q71F23	1.05 ± 0.028	1.07 ± 0.034	1.03 ± 0.016	1.02 ± 0.039	1.07 ± 0.013	1.08 ± 0.0087
TAF9 (UniProt Q16594)	1.009 ± 0.0054	1.04 ± 0.02	1.01 ± 0.018	1.01 ± 0.018	1.03 ± 0.016	1.05 ± 0.039
UniProt Q6RI45|Q6RI45-2|Q6RI45-3|Q6RI45-4|Q6RI45-5	0.999 ± 0.016	0.9969 ± 0.0018	0.986 ± 0.016	0.9818 ± 0.0045	1 ± 0.043	1 ± 0.022
Q5THR1|Q9H5Z1|Q9H5Z1-2|F2Z2Z2 (UniProt Q9H5Z1)	1.02 ± 0.061	0.96808 ± 0.00094	1.01 ± 0.011	0.987 ± 0.024	0.991 ± 0.022	0.997 ± 0.023
ARFGAP1 (UniProt Q8N6T3)	1.02 ± 0.021	1.02 ± 0.023	1.02 ± 0.016	1.02 ± 0.023	0.993 ± 0.018	1.01 ± 0.038
UniProt Q6ZRI6|Q6ZRI6-2|H3BMJ2	0.9914 ± 0.0011	1.01 ± 0.044	1.01 ± 0.018	0.992 ± 0.029	1 ± 0.018	0.99766 ± 5.3e-05
CCDC6 (UniProt Q16204)	0.993 ± 0.023	1.06 ± 0.037	0.979 ± 0.041	0.957 ± 0.024	0.9475 ± 0.0034	0.916 ± 0.027
UniProt Q6UN15|Q6UN15-3	1.03 ± 0.024	1.11 ± 0.062	1.059 ± 0.0078	1.07 ± 0.053	1.08 ± 0.034	1.15 ± 0.064
DNTTIP2 (UniProt Q5QJE6)	1.1 ± 0.036	1.2 ± 0.022	1.27 ± 0.06	1.34 ± 0.083	1.4 ± 0.12	1.53 ± 0.16
UniProt Q86Y56	0.976 ± 0.045	0.931 ± 0.038	0.977 ± 0.037	1.01 ± 0.022	0.997 ± 0.055	0.991 ± 0.04
UniProt Q92614|Q92614-2|Q92614-4	1.02 ± 0.025	1.05 ± 0.026	1.01 ± 0.014	0.984 ± 0.045	0.955 ± 0.026	0.971 ± 0.042
UniProt Q8N4N3|Q8N4N3-2	1 ± 0.013	0.996 ± 0.019	0.981 ± 0.027	0.96 ± 0.019	0.981 ± 0.027	0.959 ± 0.017
NUBPL (UniProt Q8TB37)	1 ± 0.045	1.01 ± 0.057	1.02 ± 0.05	1.06 ± 0.092	1.03 ± 0.092	1.05 ± 0.076
FIG4 (UniProt Q92562)	1 ± 0.022	1.04 ± 0.024	1.06 ± 0.04	1.02 ± 0.024	0.9942 ± 0.0076	0.9926 ± 0.0034
